The target of assay [1] is Androgen receptor (Homo sapiens) (UniProt P10275). Description: ATG_AR_TRANS: Attagene TRANS-FACTORIAL HepG2 Assay for human Androgen Receptor (AR) (AID 2282973). To be noted: HepG2 Attagene TRANS-FACTORIAL AR reporter transcription. The gist of the method:
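Steps: transfect HepG2 with multiple GAL4-UAS reporter transcription units (TRANS format, exogenous NR-Gal4 protein); dose 24 h; isolate RNA, reverse-transcribe, PCR-amplify, FAM-label, HpaI-digest; resolve by capillary electrophoresis. Positive direction vs DMSO.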

For assay [2], the target named is human CYP4F12, CYP4F12 (gene 66002) (UniProt Q9HCS2). Description: NVS_ADME_hCYP4F12: NovaScreen (NVS) CYP450-related Enzyme Activity (ADME) Assay for human CYP4F12 (AID 2283111). In a few lines: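 Recombinant enzyme with a fluorescent substrate, signal read at 0.5 h post-dose; activity loss analysed relative to acetonitrile. Compounds first run in duplicate at 10 uM, with follow-up concentration-response testing of actives.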

In assay [3] the target is human Fibroblast Growth Factor Receptor 1 (FGFR1), FGFR1 (gene 2260) (UniProt P11362). Description: NVS_ENZ_hFGFR1: NovaScreen (NVS) Enzymatic Assay for human Fibroblast Growth Factor Receptor 1 (FGFR1) (AID 2283159). In a few lines:
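Cell-free recombinant kinase with fluorescent substrate, product separated by electrophoretic mobility shift; read 1 hour after dosing, loss of signal relative to DMSO. Initial screen in duplicate at 25 uM, actives followed in concentration series.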

Assay [4] concerns the target rat Gamma-Aminobutyric Acid Type A Receptor BDZ, alpha 6 site (GABARa6), Gabra6 (gene 29708) (UniProt P30191). Description: NVS_LGIC_rGABARa6: NovaScreen (NVS) Ligand-Gated Ion Channel Assay for rat Gamma-Aminobutyric Acid Type A Receptor BDZ, alpha 6 site (GABARa6) (AID 2283339). In a few lines:
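Actives from a 25 uM duplicate screen were retested in concentration series (max 50 uM). Specific radioligand displacement from rat cerebellar membranes was counted by filter-based scintillation at 1 h; DMSO served as baseline.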

The target in assay [5] is rat CYP1A2, Cyp1a2 (gene 24297) (UniProt P04799). The assay is described as follows: NVS_ADME_rCYP1A2: NovaScreen (NVS) CYP450-related Enzyme Activity (ADME) Assay for rat CYP1A2 (AID 2283115). In a few lines:
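Primary testing ran in duplicate at 10 uM, with actives re-tested across concentration series. Fluorescence intensity from substrate turnover by recombinant protein, measured 1 hour post-dosing, with signal loss scored against acetonitrile vehicle.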

Assay [6] deals with human Acetylcholinesterase (AChE), ACHE (gene 43) (UniProt P22303). The assay is described as follows: NVS_ENZ_hAChE: NovaScreen (NVS) Enzymatic Assay for human Acetylcholinesterase (AChE) (AID 2283129). In a few lines: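 Actives from a duplicate single-point screen (25 uM) were followed up in concentration series. Enzyme activity read by absorbance (colorimetric) 0.33 hour after dosing, cell-free, normalized to DMSO, with loss of signal scored.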
human Acetylcholinesterase (AChE), ACHE (gene 43), sequence (P22303 whole entry, looked up): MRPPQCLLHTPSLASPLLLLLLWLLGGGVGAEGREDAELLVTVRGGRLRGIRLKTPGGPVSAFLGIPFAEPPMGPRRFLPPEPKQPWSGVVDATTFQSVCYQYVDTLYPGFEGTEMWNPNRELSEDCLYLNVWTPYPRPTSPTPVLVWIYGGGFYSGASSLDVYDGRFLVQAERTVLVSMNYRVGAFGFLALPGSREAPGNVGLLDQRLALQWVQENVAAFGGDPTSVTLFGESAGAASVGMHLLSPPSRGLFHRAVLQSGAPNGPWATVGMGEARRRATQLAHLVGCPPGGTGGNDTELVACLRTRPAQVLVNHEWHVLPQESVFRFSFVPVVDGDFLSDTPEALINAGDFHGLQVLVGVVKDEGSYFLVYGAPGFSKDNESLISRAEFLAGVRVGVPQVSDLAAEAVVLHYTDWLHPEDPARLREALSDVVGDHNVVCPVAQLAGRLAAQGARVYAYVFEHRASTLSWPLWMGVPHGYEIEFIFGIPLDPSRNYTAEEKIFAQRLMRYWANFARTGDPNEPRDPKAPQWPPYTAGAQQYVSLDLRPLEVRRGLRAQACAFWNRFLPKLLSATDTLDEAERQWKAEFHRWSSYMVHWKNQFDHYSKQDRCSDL

For assay [7], the target named is human AMP-activated Protein Kinase, alpha 1 (AMPKa1), PRKAA1 (gene 5562) (UniProt Q13131). The assay is described as follows: NVS_ENZ_hAMPKa1: NovaScreen (NVS) Enzymatic Assay for human AMP-activated Protein Kinase, alpha 1 (AMPKa1) (AID 2283130). In a few lines:
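Compounds were screened in duplicate at 25 uM, and those reaching ~30% inhibition were titrated up to 50 uM. The enzyme was recombinant human AMPKα1, and kinase turnover was read by fluorescence/mobility shift 1 h post-dosing as loss of signal versus DMSO.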

The target in assay [8] is human Aurora Kinase A - serine/threonine-protein Kinase 6 (AurA), AURKA (gene 6790) (UniProt O14965). Description: NVS_ENZ_hAurA: NovaScreen (NVS) Enzymatic Assay for human Aurora Kinase A - serine/threonine-protein Kinase 6 (AurA) (AID 2283142). In a few lines: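 Recombinant human AurA activity read by fluorescence after mobility-shift separation of product from substrate; 1 hour incubation. Chemicals first run in duplicate at 25 uM, then concentration series to 50 uM if over threshold; fitted relative to DMSO.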
human Aurora Kinase A - serine/threonine-protein Kinase 6 (AurA), AURKA (gene 6790), sequence (O14965 whole entry, looked up): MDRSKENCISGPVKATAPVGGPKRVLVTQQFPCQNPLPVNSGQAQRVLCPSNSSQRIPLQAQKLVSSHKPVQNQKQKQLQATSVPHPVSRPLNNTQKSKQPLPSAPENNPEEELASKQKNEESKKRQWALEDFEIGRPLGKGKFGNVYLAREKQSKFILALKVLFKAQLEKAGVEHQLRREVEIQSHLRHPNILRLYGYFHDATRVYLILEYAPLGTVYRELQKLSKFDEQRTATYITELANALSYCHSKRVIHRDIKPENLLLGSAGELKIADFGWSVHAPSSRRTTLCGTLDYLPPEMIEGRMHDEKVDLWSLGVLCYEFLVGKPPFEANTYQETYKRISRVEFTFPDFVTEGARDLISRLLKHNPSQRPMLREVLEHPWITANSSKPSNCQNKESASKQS

Assay [9] addresses human Ephrin type-B Receptor 2 (EphB2), EPHB2 (gene 2048) (UniProt P29323). The assay is described as follows: NVS_ENZ_hEphB2: NovaScreen (NVS) Enzymatic Assay for human Ephrin type-B Receptor 2 (EphB2) (AID 2283156). The gist of the method: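 Compounds were first tested in duplicate at 25 uM, with hits rerun singly in concentration series up to 50 uM. Enzyme activity on fluorescent substrate was read at 1 h by mobility-shift separation, scored as signal loss relative to DMSO.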

Assay [10] has as its target human MET Proto-Oncogene, Receptor Tyrosine Kinase (MET), MET (gene 4233) (UniProt P08581). The assay is described as follows: NVS_ENZ_hMet: NovaScreen (NVS) Enzymatic Assay for human MET Proto-Oncogene, Receptor Tyrosine Kinase (MET) (AID 2283180). The gist of the method: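 Hits from a 25 uM duplicate screen were retested in concentration series up to 50 uM. Enzyme activity was measured by fluorescence after electrophoretic separation of product from substrate, 1 h after compound addition, relative to DMSO.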

The target of assay [11] is human p21 Activated Kinase 4 (PAK4), PAK4 (gene 10298) (UniProt O96013). The assay is described as follows: NVS_ENZ_hPAK4: NovaScreen (NVS) Enzymatic Assay for human p21 Activated Kinase 4 (PAK4) (AID 2283189). The gist of the method: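 Extracted PAK4 enzyme activity read by fluorescence with mobility-shift separation 1 h after chemical addition. Duplicate single-concentration screen at 25 uM, DMSO as negative control.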
human p21 Activated Kinase 4 (PAK4), PAK4 (gene 10298), sequence (O96013 whole entry, looked up): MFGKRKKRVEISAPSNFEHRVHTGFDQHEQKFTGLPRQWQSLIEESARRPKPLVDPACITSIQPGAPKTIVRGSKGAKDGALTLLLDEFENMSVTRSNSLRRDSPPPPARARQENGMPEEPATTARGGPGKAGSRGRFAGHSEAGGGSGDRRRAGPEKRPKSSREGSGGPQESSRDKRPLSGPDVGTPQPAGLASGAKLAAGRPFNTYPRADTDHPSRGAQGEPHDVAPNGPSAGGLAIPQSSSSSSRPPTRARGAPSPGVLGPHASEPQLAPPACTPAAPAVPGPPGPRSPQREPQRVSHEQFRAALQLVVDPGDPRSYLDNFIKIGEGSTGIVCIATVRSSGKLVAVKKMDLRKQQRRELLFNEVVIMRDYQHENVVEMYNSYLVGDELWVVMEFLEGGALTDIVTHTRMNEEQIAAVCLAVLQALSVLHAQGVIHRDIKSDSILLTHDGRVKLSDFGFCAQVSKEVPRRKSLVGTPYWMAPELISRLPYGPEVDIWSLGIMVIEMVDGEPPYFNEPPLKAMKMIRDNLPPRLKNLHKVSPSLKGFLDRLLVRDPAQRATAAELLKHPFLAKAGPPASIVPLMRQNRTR

Assay [12] deals with Norway rat Vesicular Monoamine Transporter (VMAT2), neurotransmitter transporter, Slc18a2 (gene 25549) (UniProt Q01827). Description: NVS_TR_rVMAT2: NovaScreen (NVS) Transporter Assay for Norway rat Vesicular Monoamine Transporter (VMAT2), neurotransmitter transporter (AID 2283376).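 Further: actives lower the bound radioligand signal below the DMSO level.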 In a few lines:
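Using rat forebrain membranes, specific radioligand binding to VMAT2 was measured by filtration and scintillation counting after 1 hour. Chemicals screened at 25 uM in duplicate, actives retested in concentration series, DMSO baseline.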

Assay [13] has as its target Cytochrome P450 2C18 (Homo sapiens) (UniProt P33260). Description: NVS_ADME_hCYP2C18: NovaScreen (NVS) CYP450-related Enzyme Activity (ADME) Assay for human CYP2C18 (AID 2283103; active means hit-call score of the fitted dose curve at least 0.9, where 1 is the maximum; inactive means score below 0.9). In a few lines: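 Enzyme activity measured by fluorescence 0.5 h after compound addition, using recombinant CYP2C18 and a specific substrate. Actives from duplicate 10 uM screening were retested in concentration series (top 20 uM); acetonitrile served as negative baseline.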

Assay [14] concerns rat Monoamine Oxidase, MAO-A, Peripheral (MAOAP), gene 29253. Description: NVS_ENZ_rMAOAP: NovaScreen (NVS) Enzymatic Assay for rat Monoamine Oxidase, MAO-A, Peripheral (MAOAP) (AID 2283237). The gist of the method: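 Scintillation counting tracked MAO-A activity in a cell-free rat liver mitochondrial membrane prep, read 1.17 hours after compound addition. Single-point duplicate testing at 25 uM preceded concentration-response follow-up; activity was fitted relative to DMSO.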

For assay [15], the target named is rat Monoamine Oxidase, MAO-B, Central (MAOBC), Maob (gene 25750) (UniProt P19643). The assay is described as follows: NVS_ENZ_rMAOBC: NovaScreen (NVS) Enzymatic Assay for rat Monoamine Oxidase, MAO-B, Central (MAOBC) (AID 2283238). In a few lines:
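Actives from a duplicate 25 uM screen went on to singleton concentration-response with a 50 uM maximum. Enzyme source was rat brain tissue MAO-B, assayed cell-free. Radiolabelled product was counted by scintillation 1.17 h post-dose, with signal loss relative to DMSO.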

The subject of assay [16] is rat Monoamine Oxidase, MAO-A, Central (MAOAC), gene 29253. Description: NVS_ENZ_rMAOAC: NovaScreen (NVS) Enzymatic Assay for rat Monoamine Oxidase, MAO-A, Central (MAOAC) (AID 2283243).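 Further: potency refers to inhibition seen as signal drop below DMSO baseline.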 In a few lines:
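Single-concentration duplicate testing at 25 uM, then concentration-response for actives, in a lysate-based radiodetection MAO-A activity assay from rat brain. Enzyme activity measured 1.5 hours post-dosing; DMSO served as negative control and baseline.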

Assay [17] has as its target human Caspase 10 (CASP10), CASP10 (gene 843) (UniProt Q92851). The assay is described as follows: NVS_ENZ_hCASP10: NovaScreen (NVS) Enzymatic Assay for human Caspase 10 (CASP10) (AID 2283133). The gist of the method:
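Fluorescence-intensity enzyme read-out of E. coli-expressed CASP10 activity, 1 h after compound. Single-point duplicates at 25 uM preceded concentration-response testing (top 50 uM) of hits; inhibition expressed as signal loss versus DMSO.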

The target of assay [18] is human Caspase 2 (CASP2), CASP2 (gene 835) (UniProt P42575). Description: NVS_ENZ_hCASP2: NovaScreen (NVS) Enzymatic Assay for human Caspase 2 (CASP2) (AID 2283135). The gist of the method:
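Single-point duplicate testing at 25 uM preceded concentration series topping at 50 uM. Activity of the recombinant E. coli-derived protease was followed by fluorescent substrate cleavage 1 h post-dosing, relative to DMSO.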

Assay [19] has as its target rat Neurotensin Receptor (NTS), Ntsr1 (gene 366274) (UniProt P20789). The assay is described as follows: NVS_GPCR_rNTS: NovaScreen (NVS) G Protein-Coupled Receptor Assay for rat Neurotensin Receptor (NTS) (AID 2283308). The gist of the method:
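Single-point duplicates at 25 uM, then concentration series to 50 uM max for hits, measured radioligand displacement on rat forebrain membrane preparations. Bound label counted by filtration scintillation at 1 h; signal loss relative to DMSO fitted.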

Assay [20] addresses rat Oxytocin Receptor (OXT), Oxtr (gene 25342) (UniProt P70536). The assay is described as follows: NVS_GPCR_rOXT: NovaScreen (NVS) G Protein-Coupled Receptor Assay for rat Oxytocin Receptor (OXT) (AID 2283330). In a few lines:
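Binding to rat uterine membrane receptor was followed by scintillation counting of filter-trapped radioligand after 1 h. A 25 uM duplicate single-point screen preceded concentration series with a top of 50 uM. Signal loss was analysed relative to DMSO.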

“And” between values parts separate entries of the source, which are not always exact repeats. Equal values may be shown once. Inconclusive results are not listed. The source made the active and inactive calls. How the source made its calls, unless noted: active means hit-call score of the fitted dose curve at least 0.9, where 1 is the maximum; inconclusive means response in the unintended direction; inactive means score below 0.9.

Norway rat Vesicular Monoamine Transporter (VMAT2), neurotransmitter transporter, Slc18a2 (gene 25549), sequence (Q01827 whole entry, looked up): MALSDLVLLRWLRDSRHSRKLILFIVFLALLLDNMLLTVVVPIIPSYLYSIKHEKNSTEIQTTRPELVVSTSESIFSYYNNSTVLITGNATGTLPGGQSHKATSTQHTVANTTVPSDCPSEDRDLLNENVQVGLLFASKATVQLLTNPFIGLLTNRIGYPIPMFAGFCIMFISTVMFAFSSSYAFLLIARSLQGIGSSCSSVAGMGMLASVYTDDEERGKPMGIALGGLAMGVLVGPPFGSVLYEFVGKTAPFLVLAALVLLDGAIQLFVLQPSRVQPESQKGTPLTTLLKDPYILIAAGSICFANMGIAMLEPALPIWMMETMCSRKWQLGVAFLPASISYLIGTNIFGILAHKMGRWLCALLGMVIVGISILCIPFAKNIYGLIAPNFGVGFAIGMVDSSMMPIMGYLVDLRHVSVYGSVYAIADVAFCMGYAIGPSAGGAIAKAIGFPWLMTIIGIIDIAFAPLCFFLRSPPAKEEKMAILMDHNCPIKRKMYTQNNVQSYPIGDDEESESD
Androgen receptor (Homo sapiens), sequence (P10275 whole entry, looked up, the tested form may be a part): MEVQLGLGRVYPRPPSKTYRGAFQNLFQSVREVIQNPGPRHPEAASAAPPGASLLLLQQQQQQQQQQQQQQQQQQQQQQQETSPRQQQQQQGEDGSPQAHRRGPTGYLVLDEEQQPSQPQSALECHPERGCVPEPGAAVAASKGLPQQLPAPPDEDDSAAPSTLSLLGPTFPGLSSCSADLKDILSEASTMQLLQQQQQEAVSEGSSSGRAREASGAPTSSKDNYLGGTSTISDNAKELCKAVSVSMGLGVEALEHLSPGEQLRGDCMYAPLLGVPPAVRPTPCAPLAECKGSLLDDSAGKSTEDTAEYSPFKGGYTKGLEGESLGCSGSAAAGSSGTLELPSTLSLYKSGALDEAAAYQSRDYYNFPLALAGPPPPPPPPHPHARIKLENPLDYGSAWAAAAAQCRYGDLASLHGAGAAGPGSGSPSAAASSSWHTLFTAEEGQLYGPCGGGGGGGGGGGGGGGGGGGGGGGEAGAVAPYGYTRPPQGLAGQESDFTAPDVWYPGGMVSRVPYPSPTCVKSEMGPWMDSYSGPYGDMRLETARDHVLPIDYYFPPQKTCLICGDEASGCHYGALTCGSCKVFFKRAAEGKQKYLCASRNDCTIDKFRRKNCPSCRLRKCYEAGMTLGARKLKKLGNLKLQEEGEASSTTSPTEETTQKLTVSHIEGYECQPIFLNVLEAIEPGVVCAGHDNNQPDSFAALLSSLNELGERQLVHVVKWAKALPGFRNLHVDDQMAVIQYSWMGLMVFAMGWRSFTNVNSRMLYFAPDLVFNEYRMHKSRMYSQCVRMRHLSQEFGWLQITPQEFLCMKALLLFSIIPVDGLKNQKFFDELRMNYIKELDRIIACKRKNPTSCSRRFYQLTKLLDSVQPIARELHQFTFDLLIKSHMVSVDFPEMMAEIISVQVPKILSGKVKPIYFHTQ
rat Monoamine Oxidase, MAO-B, Central (MAOBC), Maob (gene 25750), sequence (P19643 whole entry, looked up): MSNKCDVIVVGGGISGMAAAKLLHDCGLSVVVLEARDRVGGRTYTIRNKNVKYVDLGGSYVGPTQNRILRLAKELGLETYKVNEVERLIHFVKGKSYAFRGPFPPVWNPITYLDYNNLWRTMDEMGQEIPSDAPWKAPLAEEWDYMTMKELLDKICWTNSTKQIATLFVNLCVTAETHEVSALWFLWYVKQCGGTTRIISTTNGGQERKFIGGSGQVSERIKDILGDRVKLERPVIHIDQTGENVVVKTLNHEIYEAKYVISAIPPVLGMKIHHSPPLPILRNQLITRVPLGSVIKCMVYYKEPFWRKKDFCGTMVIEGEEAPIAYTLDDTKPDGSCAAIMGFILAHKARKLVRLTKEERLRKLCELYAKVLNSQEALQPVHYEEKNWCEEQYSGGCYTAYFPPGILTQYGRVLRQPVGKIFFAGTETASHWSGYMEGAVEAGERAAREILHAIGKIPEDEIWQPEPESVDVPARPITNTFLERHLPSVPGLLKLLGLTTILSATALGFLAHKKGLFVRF
Cytochrome P450 2C18 (Homo sapiens), sequence (P33260 whole entry, looked up): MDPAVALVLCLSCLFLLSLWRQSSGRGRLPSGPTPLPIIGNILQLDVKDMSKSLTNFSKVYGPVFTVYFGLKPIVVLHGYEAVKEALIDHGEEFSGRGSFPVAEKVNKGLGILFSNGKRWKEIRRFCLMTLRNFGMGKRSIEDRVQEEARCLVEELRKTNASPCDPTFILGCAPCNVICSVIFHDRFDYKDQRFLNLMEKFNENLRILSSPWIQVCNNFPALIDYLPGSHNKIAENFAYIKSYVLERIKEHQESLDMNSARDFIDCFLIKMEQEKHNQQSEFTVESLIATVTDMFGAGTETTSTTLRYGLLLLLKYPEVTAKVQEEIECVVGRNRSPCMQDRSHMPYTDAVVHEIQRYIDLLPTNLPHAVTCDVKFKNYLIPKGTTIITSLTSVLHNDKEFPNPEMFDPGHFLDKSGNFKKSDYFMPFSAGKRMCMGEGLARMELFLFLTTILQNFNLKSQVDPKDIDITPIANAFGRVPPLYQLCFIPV
rat Oxytocin Receptor (OXT), Oxtr (gene 25342), sequence (P70536 whole entry, looked up): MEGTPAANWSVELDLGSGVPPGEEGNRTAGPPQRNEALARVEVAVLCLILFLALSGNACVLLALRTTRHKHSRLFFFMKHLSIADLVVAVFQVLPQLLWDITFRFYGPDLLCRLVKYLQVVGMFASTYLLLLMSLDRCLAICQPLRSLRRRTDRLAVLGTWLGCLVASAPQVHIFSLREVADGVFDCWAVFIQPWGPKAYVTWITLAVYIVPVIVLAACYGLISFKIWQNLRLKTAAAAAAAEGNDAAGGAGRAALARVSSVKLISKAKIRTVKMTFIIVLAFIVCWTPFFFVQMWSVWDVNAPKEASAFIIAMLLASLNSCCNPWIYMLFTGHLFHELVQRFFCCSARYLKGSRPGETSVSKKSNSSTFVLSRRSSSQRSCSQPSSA
human Caspase 10 (CASP10), CASP10 (gene 843), sequence (Q92851 whole entry, looked up): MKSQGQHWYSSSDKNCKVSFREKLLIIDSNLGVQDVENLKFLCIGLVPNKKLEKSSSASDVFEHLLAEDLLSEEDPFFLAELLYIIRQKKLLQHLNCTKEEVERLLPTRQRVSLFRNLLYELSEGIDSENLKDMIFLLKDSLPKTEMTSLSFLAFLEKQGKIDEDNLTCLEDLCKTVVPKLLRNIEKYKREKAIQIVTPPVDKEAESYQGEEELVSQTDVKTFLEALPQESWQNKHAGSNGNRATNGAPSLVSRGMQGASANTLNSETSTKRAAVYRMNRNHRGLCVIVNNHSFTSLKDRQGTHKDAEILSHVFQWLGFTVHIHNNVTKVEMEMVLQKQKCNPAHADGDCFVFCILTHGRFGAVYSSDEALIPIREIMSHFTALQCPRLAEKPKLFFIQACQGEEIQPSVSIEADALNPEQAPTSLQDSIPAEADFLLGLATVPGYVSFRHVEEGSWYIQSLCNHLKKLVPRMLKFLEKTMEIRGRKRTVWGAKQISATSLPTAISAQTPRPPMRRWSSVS

For orientation: AC50 means the concentration giving half of the maximal activity seen. On to `CCCCCCCCCC(=O)O`, for which the outcome in assay [1], in assay [3] and in [4] was inactive. The AC50 in assay [2] was 2.83 µM (active).

On to `c1ccc(-c2ccccn2)nc1`, for which the result in assay [1] was inactive.

For the compound `c1cc[nH]c1`, the call in assay [1] and in assay [5] was inactive.

In the case of `COc1cc(C(=O)NC2CCN(C)CC2)ccc1Nc1ncc2c(n1)N(C1CCCC1)CC(F)(F)C(=O)N2C`, the compound was classed as inactive in assay [1], in assay [7], in assay [8], in assay [9], in assay [10] and in assay [11]. In addition, the AC50 in assay [6] is 23.4 µM (active); in [12], 3.01 µM (active).

For the compound `O=c1c(-c2ccc(O)cc2)coc2cc(O)cc(O)c12`, the result in assay [1], in assay [13] and in assay [12] was inactive. Also, the AC50 is 3.49 µM (active) in [14]; 31.1 µM (active) and 25 µM (active) in assay [15]; 10.6 µM (active) and 12.2 µM (active) and 2.7 µM (active) in assay [16].

Take `CCN(CC)c1ccc2c(c1)Oc1cc(N(CC)CC)ccc1C21OC(=O)c2ccccc21`: the compound was called inactive in [1].

As for `CN(C)c1ccc(C(=C2C=CC(=[N+](C)C)C=C2)c2ccc(N(C)C)cc2)cc1`, the result in [1] and in assay [17] was inactive. Moreover, the AC50 in assay [6] was 6.48 µM (active); in [18], 18.2 µM (active); in [16] it was 25 µM (active); in assay [19] it was 6.82 µM (active); in assay [20] it was 20.9 µM (active); in assay [12] it was 1.89 µM (active).
